We go through 18 molecules from PubChem BioAssay AID2331 (The Scripps Research Institute Molecular Screening Center, 2010).

For this assay, the target named is Serine/threonine-protein phosphatase 5 (Homo sapiens) (UniProt P53041). The assay can be described thus: inhibition of human PPP5C phosphatase activity – biochemical, fluorescence, confirmation (AID 2331). To be noted: Purified PP5, fluorogenic phosphatase substrate, at 6.7 µM, active compounds read high.

Some of the results follow. Unmarked numbers belong to inactive results. Calls of active or inactive are those of the source. Rule as the data show it: active = inhibition above about 9.5%; inactive = the rest.

For orientation: inhibition means the drop in the measured response relative to a control, in per cent.

Sequence of Serine/threonine-protein phosphatase 5 (Homo sapiens) (P53041 whole entry, looked up): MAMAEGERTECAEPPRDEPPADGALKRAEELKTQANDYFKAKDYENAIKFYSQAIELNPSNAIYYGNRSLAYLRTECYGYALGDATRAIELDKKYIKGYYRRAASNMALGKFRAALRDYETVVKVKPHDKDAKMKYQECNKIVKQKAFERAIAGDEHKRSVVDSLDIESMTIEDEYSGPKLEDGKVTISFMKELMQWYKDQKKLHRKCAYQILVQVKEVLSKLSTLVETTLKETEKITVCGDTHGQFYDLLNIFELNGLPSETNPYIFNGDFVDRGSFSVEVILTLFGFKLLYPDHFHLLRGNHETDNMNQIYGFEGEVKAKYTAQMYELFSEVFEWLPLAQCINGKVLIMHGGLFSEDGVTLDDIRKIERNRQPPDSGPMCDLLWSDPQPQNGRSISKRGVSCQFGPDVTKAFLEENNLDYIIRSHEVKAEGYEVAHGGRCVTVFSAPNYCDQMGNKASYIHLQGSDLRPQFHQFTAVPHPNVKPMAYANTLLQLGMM

`O=C(O)c1n[nH]nc1-c1ccccc1`: the inhibition was 41.3% (active).
The value for `CNC(=S)NNC(=O)c1oc2nc(-c3ccccc3)cc(-c3ccco3)c2c1N` was -5.36%; that for `C[C@@]12C(=O)N(c3cccc(Br)c3)C(=O)N1[C@H](c1ccc(Cl)cc1)[C@@H]1C(=O)N(C3CCCCC3)C(=O)[C@@H]12` was 7.67%.
The value for `Cc1nnc(SCc2nc3ccccc3nc2C)s1` was -2.92%.
As for `CCOC(=O)Nc1ccc2c(c1)N(C(=O)CN1CCN3CCCC3C1)c1ccccc1CC2` (stereo not drawn), the figure is -4.11%.
Consider `O=[N+]([O-])c1cccc2ncccc12`, for which the inhibition is -1.87%.
As for `O=C(C1=C[C@H](c2ccc(C(F)(F)F)cc2)C[C@H](OCc2ccc(CO)cc2)O1)N1CCN(Cc2ccccc2)CC1`, the figure is 3.97%; as for `CN(C)c1nc(N)nc(CSc2nnnn2-c2cccc3ccccc23)n1`, -0.03%.
For the molecule `O=c1ccc2c(-c3ccccc3S(=O)(=O)O)c3ccc(O)c(O)c3oc-2c1O`, the inhibition was 3.55%.
The value for `COCCN1C=C2C(=O)C(C)(OC(=O)C3CCCC3)C(=O)C=C2C=C1c1ccsc1` (stereo not drawn) was 43.5% (active); that for `COc1ccc(OC)c(C(=O)c2ccc(C(=O)O)cc2)c1` was -7.99%.
As for `COc1cc(C(F)(F)F)c(C(=O)N(C)c2ccc(Cl)cc2)cn1`, the figure is -0.02%; as for `Cc1sc(NC(=O)C2C3CCC(O3)C2C(=O)O)c(C(=O)OC(C)C)c1-c1ccc(Cl)cc1` (stereo not drawn), 3.03%.
As for `Cc1nc(NC(CC(C)C)C(=O)O)c2nc(C)oc2n1` (stereo not drawn), the figure is -2.93%.
Consider `COc1cc(/C=C2/SC(=S)N(Cc3ccccc3)C2=O)cc(OC)c1O`, for which the inhibition is 0.02%.
The value for `N#Cc1c(N2CCCCC2)nc(N)c2c(N)nc(SCC(=O)O)cc12` was 36.8% (active).
As for `CN(c1ccccc1)S(=O)(=O)c1ccc(NC(=O)COc2ccccc2)cc1`, the figure is 1.21%; as for `CCN1CCN(CCNC(=O)c2ccc(/C=C3/Sc4ccccc4N(Cc4cccc(C)c4)C3=O)cc2)CC1`, 1.06%.
